Inconclusive results are not listed. The source made the active and inactive calls. Unless noted, calls follow the shape of the dose curve; as a rule, active = well fitted curve in the direction sought with a large enough effect; inconclusive = small, poorly fitted or top-dose-only effect, or another doubt; inactive = no such curve, though single readings can be large; an effect the other way counts as inactive or inconclusive.
How the values were obtained:
[1] = Cell Viability - Jurkat (AID 426;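 active = dose-dependent loss of cell ATP signal giving a full or clear fitted curve, ranked by lower potency value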; also: potency is read from the fitted curve at half-maximal effect); conditions: qHTS
How it was run: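 Jurkat (clone E6-1, human T-cell leukemia) cells, 5000/well in complete medium, were exposed to compound for 40 hr at 37 °C. Viability was read as intracellular ATP by CellTiter-Glo luminescence; AC50 came from Hill fits of concentration-response data.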

[2] = Cell Viability - LYMP2-001 (AID 921); conditions: LYMP2-001 lymphoblastoid cell viability; series mostly up to 92.2 µM; also: nearly all actives have a fitted effect of over 70% in size
How it was run: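 CellTiter-Glo luminescence (intracellular ATP) after 24 hr compound exposure at 37 C, 2500 lymphoblastoid cells/well in complete medium. AC50 fitted with standard Hill equation; tetraoctylammonium bromide positive control.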

[3] = MultiTox-Fluor Cytotoxicity Assay - LYMP1-002 - Dead Cells (AID 960); conditions: LYMP1-002 lymphoblastoid cells, dead-cell protease fluorescence; series mostly up to 46.1 µM; also: nearly all actives have a fitted effect of over 60% in size
How it was run: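 Human lymphoblastoid cells (LYMP1-002), 2500/well in complete medium, were exposed to compounds for 16 hr at 37 C. Dead-cell protease activity was read as bis-AAF-R110 fluorescence (Ex/Em 485/520), normalized to DMSO and 15 uM tetraoctylammonium bromide; AC50 from Hill fits.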

[4] = Cell Viability - LYMP1-003 - Assay at 40 hr (AID 964); conditions: LYMP1-003 lymphoblastoid viability; series mostly up to 92.2 µM; also: nearly all actives have a fitted effect of over 60% in size
How it was run: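 Human lymphoblastoid LYMP1-003 cells, 2500/well in complete medium, rested 5 hr at 37 C, then exposed to compounds for 40 hr at 37 C. Viability read as intracellular ATP by CellTiter-Glo luminescence; AC50 from Hill fits of concentration-response data.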

[5] = Cell Viability - LYMP2-003 (AID 965); conditions: LYMP2-003 lymphoblastoid cell viability; series mostly up to 92.2 µM;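 also: cells exposed to compounds for 24 h before reading; nearly all actives have a fitted effect of over 50% in size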
How it was run: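 CellTiter-Glo luminescence (cellular ATP) after 24 h compound exposure at 37 C in complete medium; 2500 cells/well, 5 h settling beforehand. Concentration-response fitted to standard Hill equation for AC50. Tetraoctylammonium bromide served as positive control.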

[6] = Cell Viability - LYMP2-005 (AID 967); conditions: LYMP2-005 lymphoblastoid cell viability; series mostly up to 92.2 µM
How it was run: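 Steps: seed 2500 LYMP2-005 cells/well, incubate 5 h at 37 C, add compound, incubate 24 h at 37 C, add CellTiter-Glo, wait 30 min at RT, read luminescence. Concentration-response data fitted to Hill equation for AC50.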

[7] = Cell Viability - LYMP2-011 (AID 969); conditions: LYMP2-011 lymphoblastoid cells viability; series mostly up to 92.2 µM; also: nearly all actives have a fitted effect of over 60% in size
How it was run: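 Human lymphoblastoid cells (2500/well) were plated in complete medium, preincubated 5 hr at 37 C, then exposed to compounds for 24 hr at 37 C. Intracellular ATP was read by CellTiter-Glo luminescence, and AC50 came from Hill-equation concentration-response fits.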

[8] = Cell Viability - LYMP2-013 (AID 970); conditions: LYMP2-013 lymphoblastoid cells viability; series mostly up to 92.2 µM; also: nearly all actives have a fitted effect of over 55% in size
How it was run: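 Human lymphoblastoid cells, 2500/well, were preincubated 5 hr at 37 C, then treated with compounds for 24 hr at 37 C in complete medium. Intracellular ATP was read by CellTiter-Glo luminescence; AC50 from Hill-equation fits of concentration-response data.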

[9] = Cell Viability - LYMP2-017 (AID 972); conditions: LYMP2-017 lymphoblastoid cell viability; series mostly up to 92.2 µM; also: nearly all actives have a fitted effect of over 55% in size
How it was run: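 Human lymphoblastoid cells (2500/well) were seeded in complete medium, held 5 hr at 37 C, then exposed to compounds for 24 hr at 37 C. Intracellular ATP was read by CellTiter-Glo luminescence after 30 min at room temperature, with AC50 values from Hill-equation fits.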

[10] = Cell Viability - LYMP2-019 (AID 973); conditions: LYMP2-019 lymphoblastoid cell line viability; series mostly up to 92.2 µM; also: nearly all actives have a fitted effect of over 55% in size
How it was run: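 Human lymphoblastoid cells were seeded at 2500 cells/well, preincubated 5 hr at 37 C, then exposed to compounds for 24 hr at 37 C in complete medium. Intracellular ATP was measured by CellTiter-Glo luminescence; AC50 from Hill fits.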

[11] = Cell Viability - LYMP2-021 (AID 974); conditions: LYMP2-021 lymphoblastoid cells viability; series mostly up to 92.2 µM;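 also: compound exposure lasts 24 hours at 37 °C; nearly all actives have a fitted effect of over 55% in size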
How it was run: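 Human lymphoblastoid cells (2500/well) were preincubated 5 hr at 37 C, then exposed to compounds for 24 hr at 37 C in complete medium. Intracellular ATP was read by CellTiter-Glo luminescence; AC50 came from Hill-equation fits of concentration-response data.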

[12] = Cell Viability - LYMP2-023 (AID 975); conditions: LYMP2-023 lymphoblastoid cell viability; series mostly up to 92.2 µM
How it was run: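 Human lymphoblastoid cells (2500/well) were preincubated 5 hr at 37 C, then exposed to compounds for 24 hr at 37 C in complete medium. Cellular ATP was read by CellTiter-Glo luminescence, and AC50 came from Hill-equation fits.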

[13] = Cell Viability - LYMP2-010 (AID 981); conditions: LYMP2-010 lymphoblastoid cell viability, qHTS; series mostly up to 92.2 µM; also: nearly all actives have a fitted effect of over 55% in size
How it was run: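 Human lymphoblastoid LYMP2-010 cells (2500/well) were preincubated 5 hr at 37 C, then exposed to compounds for 24 hr at 37 C in complete medium. Intracellular ATP was measured by CellTiter-Glo luminescence after 30 min at room temperature; AC50 from Hill-fitted concentration-response.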

[14] = Cell Viability - LYMP2-014 (AID 983); conditions: LYMP2-014 lymphoblastoid cells, viability qHTS; series mostly up to 92.2 µM; also: nearly all actives have a fitted effect of over 50% in size
How it was run: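 Human lymphoblastoid cells (2500/well) were pre-incubated 5 hr at 37 C, then exposed to compounds in complete medium for 24 hr at 37 C. Intracellular ATP was read by CellTiter-Glo luminescence after 30 min at room temperature; AC50 from Hill fits.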

[15] = Cell Viability - LYMP2-016 (AID 984); conditions: LYMP2-016 lymphoblastoid cell viability, qHTS; series mostly up to 92.2 µM; also: nearly all actives have a fitted effect of over 55% in size
How it was run: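 qHTS, 1536-well: 2500 LYMP2-016 cells/well, 5 hr 37 C, compound added, 24 hr 37 C, CellTiter-Glo 30 min RT, luminescence. Tetraoctylammonium bromide positive control. AC50 via Hill fit.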

[16] = Cell Viability - LYMP2-020 (AID 986); conditions: series mostly up to 92.2 µM; also: nearly all actives have a fitted effect of over 55% in size
How it was run: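 Human lymphoblastoid cells, 2500/well, were pre-incubated 5 hr at 37 C, then exposed to compounds for 24 hr at 37 C in complete medium. Intracellular ATP was read by CellTiter-Glo luminescence, and AC50 was derived by Hill fitting of concentration-response data.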

[17] = Cell Viability - LYMP2-022 (AID 987); conditions: LYMP2-022 lymphoblastoid cell viability; series mostly up to 92.2 µM; also: nearly all actives have a fitted effect of over 55% in size
How it was run: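 Human lymphoblastoid cells, 2500/well, preincubated 5 hr at 37 C, then exposed to compounds over a concentration range for 24 hr at 37 C in complete medium. Viability read as intracellular ATP by CellTiter-Glo luminescence after 30 min at room temperature; AC50 from Hill fits.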

[18] = Cell Viability - LYMP2-024 (AID 988); conditions: LYMP2-024 lymphoblastoid cell viability; series mostly up to 92.2 µM; also: nearly all actives have a fitted effect of over 60% in size
How it was run: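 Human lymphoblastoid cells (2500/well) in complete medium were preincubated 5 hr at 37 C, then exposed to compounds for 24 hr at 37 C. Intracellular ATP was read by CellTiter-Glo luminescence; AC50 from Hill-equation fits of concentration-response data.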

[19] = qHTS assay for small molecule disruptors of the mitochondrial membrane potential - 1 hr assay (AID 651754; calls by dose curve; also: nearly all actives have a fitted effect of over 35% in size); conditions: series mostly up to 92.2 µM
How it was run: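 HepG2 cells, attached overnight at 37C, were exposed to compound or DMSO vehicle for 1 hr at 37C, 5% CO2, then stained with Mito-MPS dye for 30 min. Red aggregate versus green monomer fluorescence reports membrane potential.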

[20] = biological target: Tumor necrosis factor (Homo sapiens) (UniProt P01375); test: qHTS assay to identify small molecules that stimulate Tumor Necrosis Factor-alpha (TNF-alpha) secretion (AID 651757; active = well fitted curve in the direction sought with a large enough effect in the signal ratio; the % refers to the signal ratio); conditions: Human cells, HTRF 665/615 ratio; series mostly up to 92.2 µM
Sequence of Tumor necrosis factor (Homo sapiens) (P01375 whole entry, looked up): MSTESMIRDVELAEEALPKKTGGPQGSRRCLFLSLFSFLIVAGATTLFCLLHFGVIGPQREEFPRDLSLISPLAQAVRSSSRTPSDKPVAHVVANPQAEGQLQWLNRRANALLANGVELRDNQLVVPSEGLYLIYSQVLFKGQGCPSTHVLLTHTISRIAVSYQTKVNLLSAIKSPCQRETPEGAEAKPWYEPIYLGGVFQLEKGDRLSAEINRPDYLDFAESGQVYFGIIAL
How it was run: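 THP-1 cells were exposed to compounds for 17 hrs at 37 C, after which secreted TNF-alpha was measured by homogeneous HTRF (TR-FRET) using cryptate- and XL665-labeled anti-TNF-alpha antibodies, read after 3 hr at room temperature.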

Measured: Potency

Cc1ccc2ccccc2c1
inactive: [1] > 92 µM | [2] | [3] | [4] | [5] | [6] | [7] | [8] | [9] | [10] | [11] | [12] | [13] | [14] | [15] | [16] | [17] | [18] | [19] | [20]

C=C(C)C#N
inactive: [1] > 92 µM | [3] | [4] | [5] | [6] | [7] | [8] | [12] | [13] | [14] | [16] | [20]

c1ccc(OP(Oc2ccccc2)Oc2ccccc2)cc1
inactive: [1] > 92 µM | [2] | [3] | [4] | [5] | [6] | [7] | [8] | [9] | [10] | [11] | [12] | [13] | [14] | [15] | [16] | [17] | [18] | [19] | [20]

C=CC(C)=O
inactive: [1] > 92 µM | [2] | [3] | [4] | [5] | [6] | [7] | [8] | [9] | [10] | [11] | [12] | [13] | [14] | [15] | [16] | [17] | [18] | [19] | [20]

CCCCOCCOP(=O)(OCCOCCCC)OCCOCCCC
inactive: [1] > 92 µM | [2] | [3] | [4] | [5] | [6] | [7] | [8] | [9] | [10] | [11] | [12] | [13] | [14] | [15] | [16] | [17] | [18] | [19]

O=[N+]([O-])c1cccc2ccccc12
inactive: [1] > 92 µM | [2] | [3] | [4] | [5] | [6] | [7] | [8] | [9] | [10] | [11] | [12] | [13] | [14] | [15] | [16] | [17] | [18] | [19] | [20]

OCC1CO1 (stereo not drawn)
inactive: [1] > 92 µM | [2] | [3] | [4] | [5] | [6] | [7] | [8] | [9] | [10] | [11] | [12] | [13] | [14] | [15] | [16] | [17] | [18] | [19] | [20]

CCOc1ccc(N)cc1
inactive: [1] > 92 µM | [2] | [3] | [4] | [5] | [6] | [7] | [8] | [9] | [10] | [11] | [12] | [13] | [14] | [15] | [16] | [17] | [18] | [19] | [20]

C=C(C)C(=O)OCC1CO1 (stereo not drawn)
inactive: [1] > 92 µM | [2] | [3] | [4] | [5] | [6] | [7] | [8] | [9] | [10] | [11] | [12] | [13] | [14] | [15] | [16] | [17] | [18] | [19] | [20]

Cc1ccc(O)c(C)c1
inactive: [1] > 92 µM | [2] | [3] | [5] | [6] | [7] | [8] | [9] | [10] | [11] | [12] | [14] | [15] | [16] | [17] | [18] | [19] | [20]

C=CC(=O)OCC
inactive: [1] > 92 µM | [2] | [3] | [4] | [5] | [6] | [7] | [8] | [9] | [10] | [11] | [12] | [13] | [14] | [15] | [16] | [17] | [18] | [19] | [20]

CCC[CH2][Sn]([Cl])([Cl])[Cl]
inactive: [1] > 92 µM | [2] | [3] | [4] | [5] | [6] | [7] | [8] | [9] | [10] | [11] | [12] | [13] | [14] | [15] | [16] | [17] | [18] | [19] | [20]

Clc1ccc2ccccc2c1
inactive: [1] > 92 µM | [2] | [3] | [4] | [5] | [6] | [7] | [8] | [9] | [10] | [11] | [12] | [13] | [14] | [15] | [16] | [17] | [18] | [19] | [20]

O=C(Cl)/C=C/C(=O)Cl
inactive: [1] > 92 µM | [2] | [3] | [4] | [5] | [6] | [7] | [8] | [9] | [10] | [11] | [12] | [13] | [14] | [15] | [16] | [17] | [18] | [19] | [20]

C=CC(=C)C
inactive: [1] > 92 µM | [2] | [4] | [5] | [6] | [7] | [8] | [9] | [10] | [11] | [12] | [13] | [14] | [15] | [16] | [17] | [18] | [19] | [20]

Source: PubChem BioAssay (NCATS)
